# Most compounds without a hit are left out; they make up all but 1% or so of the library.
# gsp antag: gsp mutant antagonism | gsp-mutant cells, cAMP HTRF, 30 min | 0.4% of 340,000 active | Potency, µM (top dose mostly 76.9 µM), without a hit: at the top dose activity change, negative = inhibition, hits mostly inhibitors; calls by dose curve; cell line not stated here;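 further: intracellular cAMP measured with PDE inhibitor Ro 20-1724 present during compound exposure; potency means the concentration at half of the fitted maximal effect; on the % scale 0 is the no-effect control and ±100 the full control effect; nearly all actives have a fitted effect of over 65% in size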
#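 Cells, 2000/well, grown 16–24 h in DMEM 10% FBS with 0.5 mg/ml G418, then compounds plus […] (300 uM addition stock), 30 min at 37C. cAMP read by HTRF (cAMP-d2 and anti-cAMP antibody-K in lysis buffer) after 30 min RT.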
# PTHR1 agonist: agonists of human PTHR1 parathyroid hormone receptor | 0.075% of 410,000 active | HEK293 GP2 PTHR1 cells, GloSensor cAMP luminescence, 1 h | AID 743266 | Q03431 | Potency, µM (titrated, usually from 115 µM), without a hit: top-dose activation, hits mostly activators; further: potency means the concentration at half of the fitted maximal effect; nearly all actives have a fitted effect of over 55% in size
#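 HEK-293-derived GP2 cells expressing PTHR1 and a GloSensor cAMP reporter, 3,000/well, plated overnight, given luciferin plus IBMX (each 0.5 mM as added) for 1 h at 37 °C, then compound for 1 h at 37 °C. Luminescence was read after 15 min at room temperature.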
# RXFP1 ag: RXFP1 (human) receptor agonism; Q9HBX9; HEK293T-RXFP1 cAMP TR-FRET, 30 min; response scale: percent of porcine relaxin response, buffer zero; Potency, µM (series often up to 57.5 µM), for the others: top-dose activation, hits mostly activators; 0.3% of 370,000 active; AID 2676; further: potency means the concentration at half of the fitted maximal effect; on the % scale 0 is the no-effect control and ±100 the full control effect; nearly all actives have a fitted effect of over 60% in size
# Target sequence (Q9HBX9 whole entry, looked up): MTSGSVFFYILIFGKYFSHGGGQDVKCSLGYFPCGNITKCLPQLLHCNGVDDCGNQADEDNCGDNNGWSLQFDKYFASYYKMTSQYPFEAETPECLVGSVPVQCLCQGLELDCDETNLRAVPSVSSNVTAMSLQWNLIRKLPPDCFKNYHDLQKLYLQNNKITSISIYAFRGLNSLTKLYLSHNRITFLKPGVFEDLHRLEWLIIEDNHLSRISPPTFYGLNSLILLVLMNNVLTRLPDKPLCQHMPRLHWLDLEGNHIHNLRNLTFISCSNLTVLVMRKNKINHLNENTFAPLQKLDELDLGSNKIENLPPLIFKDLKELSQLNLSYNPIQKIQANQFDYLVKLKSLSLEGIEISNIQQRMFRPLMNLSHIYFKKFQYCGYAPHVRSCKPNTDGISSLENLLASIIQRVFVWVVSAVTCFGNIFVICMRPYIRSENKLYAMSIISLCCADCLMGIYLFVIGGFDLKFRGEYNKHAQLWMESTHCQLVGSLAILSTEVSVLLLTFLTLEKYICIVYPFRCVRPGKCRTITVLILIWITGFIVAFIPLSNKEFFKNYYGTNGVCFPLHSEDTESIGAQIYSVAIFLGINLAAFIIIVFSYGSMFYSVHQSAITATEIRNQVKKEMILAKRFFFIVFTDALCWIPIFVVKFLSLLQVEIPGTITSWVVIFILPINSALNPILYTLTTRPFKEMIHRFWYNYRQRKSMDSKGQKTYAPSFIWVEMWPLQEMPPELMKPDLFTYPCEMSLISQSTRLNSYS
#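 HEK293T cells stably expressing RXFP1 were pretreated with the PDE4 inhibitor Ro 20174, exposed to compounds for 30 min at 37C, lysed, and cAMP was read by TR-FRET. Data normalized to buffer (basal) and 29 nM porcine relaxin (100%).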
# gsp ag: agonists of gsp mutant (McCune-Albright syndrome) | gsp mutant cells, cAMP HTRF, 30 min | 0.13% of 340,000 active | AID 624287 | Potency, µM (titrated, usually from 76.9 µM), for the others: at the highest dose activation (cAMP increase), most hits filed as activators; active means well fitted activation curve with a large enough effect; inconclusive means small, poorly fitted or top-dose-only effect, or another doubt; inactive means no such curve, though single readings can be large or run the other way; cell line not stated here;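 further: phosphodiesterase inhibitor Ro 20-1724 added with compounds to block cAMP breakdown; potency means the concentration at half of the fitted maximal effect; nearly all actives have a fitted effect of over 60% in size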
#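 Cells stably selected in G418 were plated at 2000/well, grown 16-24 hr, then given compounds in DMSO with the PDE inhibitor […] (300 uM solution added) for 30 min at 37C; cAMP was read by HTRF.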
# RXFP1 antag: blocks the human relaxin receptor RXFP1; activity change, negative = inhibition, % at 57.5 µM; HEK293-RXFP1, relaxin-stimulated cAMP HTRF, 30 min; active compounds read low; 0.59% of 350,000 active; AID 1259400; Q9HBX9;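 active means activity change of -60% or lower, but not beyond a set lower limit; inconclusive means change between -60% and -40%, or beyond the set limit; inactive means change above -40%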; further: on the % scale 0 is the no-effect control and ±100 the full control effect
# Numbers without * were called inactive; i = inactive; ? = inconclusive; nt = no result given; [ ] = dose if it differs, or a comment. Unless noted, the call rests on the fitted dose curve; in most records, active means well fitted curve in the direction sought with a large enough effect; inconclusive means small, poorly fitted or top-dose-only effect, or another doubt; inactive means no such curve, though single readings can be large; an effect the other way counts as inactive or inconclusive.
SMILES,gsp antag,PTHR1 agonist,RXFP1 ag,gsp ag,RXFP1 antag
CN(CC(=O)Nc1ccc(F)cc1)C(=O)COC(=O)c1ccccc1,9%,-9%,0%,-2%[15.4 µM],-7
CN(c1ccccc1)S(=O)(=O)c1cccc(NC(=O)c2cc(=O)c3ccccc3o2)c1,40µM*,-23%,1%,16%,-32
CCc1nnc(NC(=O)CSc2nnc(-c3ccccc3O)n2CC)s1,-7%,i,1%,13%,15
COc1cc(NC(=O)CNC(c2ccccc2)c2ccccc2)cc(OC)c1OC,-12%,-9%,3%,-14%[15.4 µM],-6
Cc1cc(OC(C)C(=O)N(Cc2ccco2)Cc2ccco2)cc(C)c1Cl (centres undefined),nt,-24%,0%,nt,-88*
NC(=O)c1sc2nc3c(c(-c4ccco4)c2c1N)CCCC3,0%,-15%,0%,8%,-3
CN1c2ccccc2C(O)=C(C(=S)Nc2ccc(F)c(Cl)c2)S1(=O)=O,40µM*,-40%,1%,9%[15.4 µM],-18
COc1ccc(OC)c2c1C(=O)C(Cl)=C(Cl)C2=O,35µM*,-96%,-3%,-69%,nt
O=C(Nc1ccc2nc(SCC(=O)N3CCCC3)sc2c1)c1cccc(F)c1,nt,-20%,6%,nt,-101*
O=C(c1nnsc1S(=O)(=O)c1ccc(Cl)cc1)N1CCOCC1,2%,-38%,-1%,1%[15.4 µM],21
COc1ccc(-c2noc(CN(C(=O)COc3cc(C)c(Br)c(C)c3)C(C)C)n2)cc1,nt,-38%,-2%,nt,nt
Cc1cc(C)n(-c2nc(C)c(C)c(=O)n2CC(=O)Nc2cccc([N+](=O)[O-])c2)n1,nt,i,4%,nt,-5
CCOCc1cc(CN2CCN(c3ccccc3OC)CC2)c(O)c2ncccc12,nt,i,-2%,nt,-6
COc1ccc(N2C(=O)C(Cl)=C(N3CCOCC3)C2=O)cc1,-3%,i,1%,-87%,-62*
COc1ccc(CCNC(=O)Cn2c(=O)n(-c3cc(F)ccc3F)c(=O)c3sccc32)cc1OC,32µM*,-45%,3%,-28%,-15
CN(C)S(=O)(=O)N1CCC(Oc2cccc(C(=O)NCCC3=CCCCC3)c2)CC1,35µM*,-95%,-3%,-38%,-15
CC1=NNC(=O)/C1=C\c1cn(-c2ccccc2)nc1-c1ccccc1,-11%,-38%,-5%,6%[15.4 µM],-73*
CC(=O)c1sc(N/N=C/c2cccc(O)c2)nc1C,-10%,-28%,1%,18%,nt
CNC(=O)c1nnsc1S(=O)(=O)c1ccc(Cl)cc1,-1%,-28%,-3%,1%,-83*
O=C(NNC(=O)c1ccccc1F)c1ccc(-c2ccc(Cl)cc2)o1,-6%,-4%,0%,-4%[15.4 µM],-87*
Cc1ccc(CN2CC(C(=O)Nc3ccncc3)CC2=O)cc1 (centres undefined),5%,i,2%,?,-5
CCCCCCn1c(/C=C/c2ccccc2)nc2ccccc21,nt,-30%,8%,nt,-35
Cc1ccc(C)c(OCCC(=O)OCC(=O)N(C)c2c(N)n(Cc3ccccc3)c(=O)[nH]c2=O)c1,7%,i,1%,4%[15.4 µM],-64*
Cc1cc(C)c(OCCNCc2ccccc2)c(C)c1,10%,9%,0%,7%[15.4 µM],-16
COC(=O)c1ccc(Cn2cc(/C=C\[N+](=O)[O-])c3ccccc32)o1,5%,-21%,-2%,-22%,-95*
SMILES,gsp antag,PTHR1 agonist,RXFP1 ag,gsp ag,RXFP1 antag
CC1(C)COC(Cn2c3ccccc3c3ccccc32)O1 (centres undefined),-8%,i,-2%,1%,-65*
O=C1NC(=O)/C(=C\c2ccc(Oc3cnccn3)cc2)S1,?,-13%,1%,-1%[15.4 µM],1
COC(=O)c1cccc(NC(=O)Nc2ccc(Cl)cc2)c1,2%,-34%,-1%,3%[15.4 µM],-13
O=C(CSc1nnc(-c2ccco2)o1)c1ccccc1,-11%,-45%,0%,7%,0
Cc1ccc(Cl)cc1NS(=O)(=O)c1cc2c3c(c1)CC(=O)N3CCC2,nt,-17%,-2%,nt,-23
COC(=O)C1=C(C)NC(C)=C(C(=O)OC(C)(C)CN(C)CCC(c2ccccc2)c2ccccc2)C1c1cccc([N+](=O)[O-])c1 (centres undefined),nt,nt,nt,nt,-10
COC(=O)c1sc(NC(=S)NNC(=O)c2c(Br)c(C)nn2C)c(C(=O)OC)c1C,-3%,-95%,25µM*,?,31
Cc1csc(=O)n1CCC(=O)OCC(=O)c1c(N)n(C)c(=O)n(C)c1=O,2%,i,25%,25µM*,13
Cc1sc2ncnc(N3CCC(C(=O)NNC(=O)COc4ccc(Cl)cc4)CC3)c2c1C,32µM*,-42%,nt,?,-14
CCOC(=O)C1=C(CN2CCN(c3ccccc3F)CC2)NC(=O)NC1c1ccc(OC)cc1 (centres undefined),nt,-48%,0%,nt,7
COC(=O)c1sccc1S(=O)(=O)N1CCN(c2cccc(C)c2)C(C)C1 (centres undefined),nt,-7%,-1%,nt,nt
O=c1c2ccccc2cnn1Cc1n[nH]c(=S)n1-c1ccc(F)c(Cl)c1,6%,i,16µM*,61%[15.4 µM],5
CNC(=O)c1c(I)c(NC(C)=O)c(I)c(C(=O)O)c1I,nt,nt,nt,nt,6
O=C(COc1ccccc1/C=C1\SC(=S)NC1=O)Nc1ccc(F)cc1,?,-23%,nt,-19%,-70*
CCOC(=O)c1cc2c(=O)n3ccccc3nc2n(Cc2ccco2)c1=NC(=O)c1ccccc1OCC,-9%,-30%,28µM*,11%[15.4 µM],-5
Cc1ccc2oc3c(c(=O)c2c1)C(c1ccc(O)cc1)N(c1nc(C)c(C)s1)C3=O (centres undefined),nt,19%,-1%,nt,-16
O=C(Nc1ccc2nc(SCC(=O)N3CCOCC3)sc2c1)c1cccc(Br)c1,nt,-49%,1%,nt,-98*
Cc1ccc2c(C)c(C(=O)N(Cc3ccc(N(C)C)cc3)Cc3ccco3)oc2c1C,nt,-48%,0%,nt,-3
O=C(CN1C(=O)/C(=C/c2ccccc2)SC1=S)NC1CCS(=O)(=O)C1 (centres undefined),5%,-8%,-2%,-1%,-61*
Cn1cc(C(=O)C(=O)NC2CC2)c2ccccc21,0%,2%,nt,-4%[15.4 µM],-3
COc1cccc(-c2cc(C(=O)Nc3ccc(F)cc3)[nH]n2)c1,nt,-14%,6%,nt,-17
CC(C)=CCC/C(C)=C/CC/C(C)=C/C(=O)OCC(=O)[C@@]1(O)CC[C@H]2[C@@H]3CCC4=CC(=O)C=C[C@]4(C)[C@H]3[C@@H](O)C[C@@]21C,nt,nt,nt,nt,-20
CCCCc1c(C)[nH]c(=S)[nH]c1=O,1%,-25%,0%,?,-6
